From PubChem BioAssay (NCI)
Compounds without any hit were thinned out: in the full panel of roughly 79,000, 15% have a hit. Unmarked numbers belong to inactive results. The source made the active and inactive calls. Cut-off read from the data, not from the text of the source: active = growth inhibition above about 70%; inactive = the rest.

Tests used:
[1] = NCI Yeast Anticancer Drug Screen. Data for the rad50 strain (AID 155);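 note: 0% = growth of vehicle-only cultures of the same strain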; conditions: S. cerevisiae rad50 strain growth inhibition, active compounds read high
Method in brief: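 Compounds were tested on a yeast strain with an engineered DNA damage repair alteration; the reported value is growth inhibition normalised to vehicle treatment.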

[2] = NCI Yeast Anticancer Drug Screen. Data for the mec2-1 strain (AID 157); conditions: S. cerevisiae mec2-1 strain, active compounds read high
Method in brief: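 Each compound was tested on mec2-1 yeast, a strain altered in DNA damage repair or cell cycle control. Growth inhibition is reported relative to vehicle.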

[3] = NCI Yeast Anticancer Drug Screen. Data for the sgs1 mgt1 strain (AID 161);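 note: 0% = growth of cultures given vehicle only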; conditions: S. cerevisiae sgs1 mgt1 strain, active compounds read high
Method in brief: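 Inhibition of yeast growth, normalised to vehicle-treated controls, is reported for a strain bearing genetic alterations in DNA damage repair.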

[4] = NCI Yeast Anticancer Drug Screen. Data for the cln2 rad14 strain (AID 165);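 note: 0% = growth equal to vehicle treated cultures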; conditions: S. cerevisiae cln2 rad14 strain, active compounds read high
Method in brief: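 Test compounds were added to cln2 rad14 yeast cultures; inhibition of growth was then determined by comparison with vehicle treatment.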

[5] = NCI Yeast Anticancer Drug Screen. Data for the bub3 strain (AID 167); conditions: S. cerevisiae bub3 mutant strain, active compounds read high
Method in brief: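 Growth of a checkpoint-deficient yeast mutant is measured after compound exposure. Values represent inhibition relative to vehicle.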

[6] = NCI Yeast Anticancer Drug Screen. Data for the mlh1 rad18 strain (AID 175); conditions: S. cerevisiae mlh1 rad18 strain growth inhibition, active compounds read high
Method in brief: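 Inhibition values reflect reduced growth of mutant yeast versus vehicle-treated controls following compound exposure; the mutations affect DNA damage repair.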

[7] = at 5.0 µM (retest, dose inferred, filed as 0.5)
[8] = at 50.0 µM (retest, dose inferred, filed as 5.0)

Row | SMILES | growth inhibition [1, 7] | growth inhibition [1, 8] | growth inhibition ([1]; at 50.0 µM) | growth inhibition [2, 7] | growth inhibition [2, 8] | growth inhibition ([2]; at 50.0 µM) | growth inhibition [3, 7] | growth inhibition [3, 8] | growth inhibition ([3]; at 50.0 µM) | growth inhibition [4, 7] | growth inhibition [4, 8] | growth inhibition ([4]; at 50.0 µM) | growth inhibition [5, 7] | growth inhibition [5, 8] | growth inhibition ([5]; at 50.0 µM) | growth inhibition [6, 7] | growth inhibition [6, 8] | growth inhibition ([6]; at 50.0 µM)
1 | Cc1ccc(/C=N/NC(N)=S)cc1C | -6% | 18% | 45.1% | -4% | 3% | 10.8% | -5% | 9% | 61.7% | -12% | -13% | -11.1% | -4% | -2% | 34.8% | -6% | 7% | 65.6%
2 | O=C(CNCc1ccccc1)c1ccc(Cl)cc1 | -3% | -6% | 11.6% | -2% | 6% | 1.45% | -3% | 17% | 8.4% | -1% | -22% | 24.6% | -2% | 35% | -7.85% | -4% | 14% | 14.5%
3 | CSC(=S)NN=C1CCCC1 | 66% | 97% (active) | 87.5% (active) | 57% | 98% (active) | 83.7% (active) | 61% | 97% (active) | 89.9% (active) | 49% | 98% (active) | 57.8% | 78% (active) | 98% (active) | 94.8% (active) | 58% | 97% (active) | 89.5% (active)
4 | CC/C(=N\OC(=O)Nc1ccccc1)c1ccc(OC(=O)Nc2ccccc2)cc1 | 4% | 22% | 60.5% | -7% | 58% | 55% | 2% | 46% | 76.8% (active) | -4% | 7% | 49.6% | 1% | 48% | 33.1% | 2% | 24% | 76.1% (active)
5 | C/C(=N\NC(=S)N(C)C)c1cccc(C)n1 | 76% (active) | 98% (active) | 99.2% (active) | 84% (active) | 99% (active) | 99.3% (active) | 84% (active) | 99% (active) | 99.2% (active) | 89% (active) | 99% (active) | 99% (active) | 70% (active) | 98% (active) | 99.3% (active) | 95% (active) | 98% (active) | 99.3% (active)
6 | NCCC(N)P(=O)(O)O (stereo not given) | -166% | -150% | 20.6% | -46% | -48% | 16.2% | -61% | -60% | -3.9% | -61% | -51% | 16.6% | -74% | -71% | 13% | -141% | -111% | 0.45%
7 | CCCC1CCCC1(CC(=O)c1ccccc1)C(=O)O (stereo not given) | 21% | 52% | 70.3% (active) | 19% | 46% | 64.8% | 25% | 47% | 81.7% (active) | 24% | 54% | 82.3% (active) | 63% | 76% (active) | 90.2% (active) | 47% | 72% (active) | 82.5% (active)
8 | O=[N+]([O-])c1ccc(C(Nc2ccccc2)c2ccc3cccnc3c2O)cc1 (stereo not given) | -5% | 83% (active) | 71.9% (active) | -1% | 82% (active) | 80% (active) | -10% | 85% (active) | 76% (active) | -37% | 79% (active) | 81.3% (active) | -11% | 85% (active) | 58.6% | 4% | 85% (active) | 82.2% (active)
9 | O=C1C(Cl)=C(NCCC2CCCN3CCCCC23)C(=O)c2ccccc21 (stereo not given) | 13% | 48% | 65.3% | -8% | 54% | 53.4% | 10% | 55% | 79.5% (active) | 2% | 37% | 63.7% | 2% | 51% | 26.1% | 6% | 27% | 70.8% (active)
10 | COc1cc(Br)c(CC(NC=O)c2ccc3c(c2)OCO3)cc1OC (stereo not given) | -4% | 81% (active) | 62.5% | -3% | 74% (active) | 66.3% | -5% | 95% (active) | 36.5% | 4% | 95% (active) | 57.4% | 3% | 98% (active) | 96.3% (active) | -1% | 81% (active) | 56.5%
